Compounds with a hit are over-represented: about 1.6% of the library has one in this group of screens.
KCNQ2 enhance – potentiators of rat KCNQ2 potassium channel | Potassium voltage-gated channel subfamily KQT member 2 (Rattus norvegicus), O88943 | CHO-K1 KCNQ2, FluxOR thallium flux fluorescence; stronger effect = higher value | B-score at 10 µM | actives 0.54% (n = 310,000);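 active means fluorescence ratio B-score at least 3 SD of library B-scores, with initial fluorescence B-score within 3 of them, cut at about 5.3 in these data; same plate scores as AID 2156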;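 further: B-score of peak minus minimum over baseline fluorescence ratio after K+ and Tl+ stimulus; positive B-score means potentiation of KCNQ2 with more thallium influx and brighter signal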
Target sequence (O88943 whole entry, looked up): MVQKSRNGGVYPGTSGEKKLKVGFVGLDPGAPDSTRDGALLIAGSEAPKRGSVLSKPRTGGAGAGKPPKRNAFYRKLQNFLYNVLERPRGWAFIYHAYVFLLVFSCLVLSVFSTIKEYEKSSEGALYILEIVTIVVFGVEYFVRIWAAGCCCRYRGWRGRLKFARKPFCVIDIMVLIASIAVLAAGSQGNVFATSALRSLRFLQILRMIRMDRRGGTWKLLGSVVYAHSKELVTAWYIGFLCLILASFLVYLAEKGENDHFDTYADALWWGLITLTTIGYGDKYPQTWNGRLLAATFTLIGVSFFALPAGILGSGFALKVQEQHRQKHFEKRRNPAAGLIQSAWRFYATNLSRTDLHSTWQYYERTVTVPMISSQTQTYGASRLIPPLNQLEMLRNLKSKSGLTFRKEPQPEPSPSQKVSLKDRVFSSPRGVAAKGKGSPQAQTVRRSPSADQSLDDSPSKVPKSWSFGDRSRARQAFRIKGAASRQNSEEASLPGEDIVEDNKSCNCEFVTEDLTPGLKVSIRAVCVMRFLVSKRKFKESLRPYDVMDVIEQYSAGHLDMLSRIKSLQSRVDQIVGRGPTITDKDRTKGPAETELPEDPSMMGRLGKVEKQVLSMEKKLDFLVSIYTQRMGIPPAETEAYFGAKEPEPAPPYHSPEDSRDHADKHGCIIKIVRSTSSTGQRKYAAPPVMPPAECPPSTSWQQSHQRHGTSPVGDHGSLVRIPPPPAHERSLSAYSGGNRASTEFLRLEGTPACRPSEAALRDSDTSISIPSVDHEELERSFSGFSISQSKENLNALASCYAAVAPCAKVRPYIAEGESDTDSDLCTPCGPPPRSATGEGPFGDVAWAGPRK
KCNQ2 block – rat KCNQ2 potassium channel inhibitors, primary screen, cell-based, CHO-K1, FluxOR thallium flux, B-score | Potassium voltage-gated channel subfamily KQT member 2 (Rattus norvegicus), O88943 | actives 1.1% (n = 310,000) | B-score at 10 µM | 20 min; stronger effect = lower value;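 active means fluorescence ratio B-score at most minus 3 library SDs, with starting brightness B-score within 2 library SDs, cut at about -5.5 in these data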
Numbers without * were called inactive; i = inactive; . = not tested or not shown.

SMILES | KCNQ2 enhance | KCNQ2 block
CC1=C(C)C(C)=C(C#N)C(=C(C#N)C#N)N1 | . | i
O=CN1CCCN(C(=O)CC2C(=O)NCCN2Cc2cccc(Oc3ccccc3)c2)CC1 (centres undefined) | . | i
CCOC(=O)C1(CC2CC2)CCN(C(=O)c2cc(C3CC3)nc3ccccc23)CC1 | . | i
CCOc1cc(CNCCSc2nnnn2C)cc(Br)c1OCc1ccccc1F | 0.49 | i
Cc1nnc(SCC(=O)Nc2ccc(O)cc2)c2ccccc12 | -5.6 | -5.6*
S=C(NCc1ccco1)N1CCN(c2ccccc2Cl)CC1 | -5.8 | -5.8*
Cc1ccc(C)c(OCc2nc3ccccc3[nH]2)c1 | . | i
O=C(Nc1ccnn1C1CCN(CCCc2ccccc2)CC1)c1cccc(F)c1 | 1.1 | i
S=C(Nc1ccccc1Cl)N1CCCCCC1 | 0.14 | i
Cc1ccc(C(=O)NC(=S)N2CCN(c3cc(C)ccc3C)CC2)cc1 | 5.2 | i
CCC(CC)NC(=O)c1oc2ccccc2c1COc1ccccc1 | . | i
Cc1ccc(C)c(OC(=O)c2cccnc2Cl)c1C | . | i
O=C(NCC(O)c1ccccc1)c1ccc(Cl)c(S(=O)(=O)N2CCCC2)c1 (centres undefined) | . | i
O=c1c2c(-c3cccs3)csc2[nH]c(=S)n1-c1ccccc1 | 1.3 | i
COc1ccccc1C(=O)NC(=S)Nc1cccc2cc(O)ccc12 | -7.9 | -7.9*
COc1ccccc1NC(=O)C(C)OC(=O)CCCOc1ccccc1 (centres undefined) | . | i
Fc1ccc(CNC2CCN(Cc3ccccc3)CC2)cc1 | . | i
CCOC(=O)N1CCN(C(=O)c2ccc(Cn3c(=S)[nH]c4ccc(Br)cc4c3=O)cc2)CC1 | . | i
COc1ccc(C2CC(c3ccccc3)=NN2C(=O)c2ccc(F)cc2)cc1 (centres undefined) | 0.66 | i
Cc1nc(N2CCOCC2)sc1C=O | 0.3 | i
Cc1nc2c(cc1NC(=O)C(C)(C)C)nc(C)n2Cc1ccccc1 | 7.3* | i
CCOC(=O)c1c(C)nn(-c2ccc(NC(=O)CSCC(=O)O)cc2)c1C | . | i
CCOc1cc(/C=N/NS(=O)(=O)c2ccccc2)ccc1OS(=O)(=O)c1ccc(C)cc1 | . | i
CCN(CC)c1nc(C)c2c(c1C#N)CC(C)(C)OC2 | -6.7 | -6.7*
Fc1ccc(CNC(=S)Nc2ccccc2Cl)cc1 | 2.2 | i
SMILES | KCNQ2 enhance | KCNQ2 block
CCN(CC)S(=O)(=O)c1cc(NC(=O)COc2ccc(C#N)cc2OC)ccc1C | . | i
CCOC(=O)C1CCCN(C(=O)c2cccc([N+](=O)[O-])c2C)C1 (centres undefined) | 1.9 | i
Cc1ccc(CSCC(=O)N(C)CC(=O)Nc2ccccc2C(F)(F)F)cc1 | . | i
O=C(Nc1ccc(O)c2c(=O)cc(-c3ccccc3Cl)oc12)c1ccc(F)cc1 | 1.5 | i
COc1ccccc1OCC(=O)N/N=C/c1cccc2cccnc12 | 0.03 | i
COCCOc1ccc(C(F)(F)F)cc1NC(=O)c1ccc(C)cc1 | . | i
COc1ccccc1CN(C)C(=O)C(c1ccccc1)c1ccccc1 | -5.6 | -5.6*
Cc1cc(F)ccc1S(=O)(=O)NCC(c1cccnc1)N1CCc2ccccc21 (centres undefined) | . | i
Cc1cc(C)cc(N(C(=O)CNS(=O)(=O)c2ccccc2)C(C(=O)NCc2ccccc2)c2ccc(C)o2)c1 (centres undefined) | . | i
COc1ccccc1OCC(=O)N/N=C1\CCc2ccccc21 | -5.6 | -5.6*
CCCCNc1c(-c2ccc(SC(C)CC)cc2)nc2ccccn12 (centres undefined) | -7.1 | -7.1*
CCN(CCNC(=O)C1CCN(Cc2nc(-c3ccc(Cl)cc3)oc2C)CC1)c1ccccc1 | -6.9 | -6.9*
C=CCOc1ccc(CNc2ccc(NC(=O)CCC)cc2)cc1OCC | 1.7 | i
COc1ccc(C2CC(=O)C(C=NCCN3CCN(C(=S)Nc4ccccc4)CC3)=C(O)C2)cc1OC (centres undefined) | . | i
COC(=O)C(Nc1ccccc1Cl)(c1cc(C)c(O)c(C)c1)C(F)(F)F (centres undefined) | -8 | -8*
Cc1ccc(O)c(C(=O)c2cc(C(=O)NCCc3ccccc3)c(=O)n(CCc3ccccc3)c2)c1 | -7.1 | -7.1*
CC(C)CN1CCC(=O)N([C@H](CSc2ccccc2)Cc2ccccc2)CC1 | -5.7 | -5.7*
O=C(c1cccn2c(=O)c3ccc(Cl)cc3nc12)N1CCN(Cc2ccc3c(c2)OCO3)CC1 | -5.8 | -5.8*
CCN(c1ccccc1)S(=O)(=O)c1ccc(F)c(C(=O)O)c1 | 1.7 | i
COc1ccc(NC(=O)CSCC(=O)N(C)CC(=O)Nc2cccc3ccccc23)cc1 | 0.22 | i
CC(Cc1ccsc1)NC(=O)CCc1nnc(COc2ccccc2)o1 (centres undefined) | 0.15 | i
CCn1cc(CCC(=O)NCCc2ccccc2)c2ccccc21 | . | i
COc1cccc(C(=O)NC(=S)N2c3ccccc3CC2C)c1OC (centres undefined) | 0.66 | i
CCCCC(=O)Nc1ccc2c3c(cccc13)CC2 | 19* | i
CC(OC(=O)CCC1CCCC1)C(=O)Nc1ccccc1[N+](=O)[O-] (centres undefined) | . | i
SMILES | KCNQ2 enhance | KCNQ2 block
CN1/C(=C\C(=O)COC(=O)c2ccc(O)c(O)c2)C(C)(C)c2ccccc21 | -6.5 | -6.5*
Cc1ccc(NC(=O)c2ccc(NS(=O)(=O)/C=C/c3ccccc3)cc2)nc1 | . | i
CCn1c(CN2CCN(c3ccc(Cl)cc3)CC2)nc2ccccc21 | -5.6 | -5.6*
COc1ccc(Oc2ccc(C(F)(F)F)cc2NC(=O)c2ccc(C)cc2)cc1 | -5.6 | -5.6*
CN(C)/C=N/c1sc2c(c1C#N)CCCCC2 | 1.5 | i
O=C(CSc1nnc(-c2ccncc2)n1Cc1ccco1)OC1CCCCC1 | . | i
Cc1ccc(N(CC2CO2)S(=O)(=O)c2ccc([N+](=O)[O-])cc2)cc1 (centres undefined) | -6.8 | -6.8*
COc1ccc2[nH]c(=O)c(C(c3nnnn3C3CCCCC3)N3CCN(C)CC3)cc2c1 (centres undefined) | . | i
O=C(Nc1nc2n(n1)C(c1ccccc1)CC(c1ccc(Cl)cc1)N2)c1ccco1 (centres undefined) | -7.2 | -7.2*
COc1ccc(-c2ccccc2NC(=O)C2CCCN(Cc3ccc(C)o3)C2)cc1 (centres undefined) | . | i
CCOC(=O)c1cc2c(s1)-c1c(C)cccc1OC2 | . | i
CCOc1cc(C(=O)N2CCC3(CC2)NCCc2[nH]cnc23)cc(OCC)c1OCC | . | i
C=CCOc1cccc(C(=O)Nc2ncn[nH]2)c1 | 0.01 | i
CN(Cc1ccccc1)C(=O)CSc1nc2ccccc2c(=O)n1Cc1ccco1 | . | i
COc1ccc2c(c1)CC(N1CCN(C)CC1)c1cc(OC)ccc1S2 (centres undefined) | . | i
COc1ccc(CCNC(=O)CSc2cccc3cccnc23)cc1OC | -6.3 | -6.3*
CCc1ccc(-c2cc(C(=O)NCCCn3ccnc3)c3ccccc3n2)s1 | -8.2 | -8.2*
CCCCc1ccc(NC(=O)Nc2cc(C)nn2C)cc1 | 0.11 | i
COc1ccc(Nc2cc(C(=O)N3CCc4ccccc4C3)c3ccccc3n2)c(OC)c1 | -8 | -8*
CCC/C=C(\CCC)C(NC(=O)c1ccc(C(F)(F)F)cc1)c1ccccc1 (centres undefined) | -6.6 | -6.6*
O=C(Nc1cccnc1Oc1ccc(Cl)cc1)c1cccc2ccccc12 | -6 | -6*
COc1ccc(CNc2ncc(-c3ccc(F)cc3)n2C)c2ccccc12 | -6.2 | -6.2*
